# Measurements as given in PubChem BioAssay (NCI).
# Compounds without any hit were thinned out: in the full panel of roughly 83,000, 20% have a hit.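 Negative percent growth values reflect cell death: -40 means 40% of the cells present at the start died, and -100 means all died.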 Active and inactive are the calls of the source.
# System: U251 CNS
# Test: NCI-60 one-dose screen, 48 h (100 = growth as untreated, 0 = no growth, -100 = all killed)
# Settings: 10 µM
# Description: Growth inhibition of the U251 human tumor cell line is measured as a screen for anti-cancer activity. Cells are grown in 96 well plates and exposed to the test compound for 48 hours. Compounds are tested at a single concentration, which is 10^-5 M for most compounds. The reported endpoint is percent growth (GI% or GIPRCNT), where numbers from 0 - 100% represent growth inhibition, and numbers from -100% - 0 represent cell death. For example, a value of 40 represents 60% growth inhibition. A value of 0 means no net growth occurred over the course of the experiment. A value of -40 indicates 40% of cells at the beginning of the experiment died by the end of the experiment. A value of -100 means all cells are dead at the end of the experiment.
# NCI-60 Human Tumor Cell Lines Screen was performed using the standard one-dose NCI protocol, which is described in more detail at https://dtp.cancer.gov/discovery_development/nci-60/default.htm.
# Compounds with GIPRCNT values below 10 were considered active. Activity score was based on GIPRCNT using the following formula: […]
# Score is 0 for GIPRCNT values of 100 or above, 50 for GIPRCNT values of 0, and 100 for GIPRCNT values of -100.
row,Compound,growth
1,COC(=O)C[C@](O)(CCCC(C)C)C(=O)O[C@H]1C(OC)=C[C@@]23CCCN2CCc2cc4c(cc2[C@@H]13)OCO4,-19.5% (active)
2,COC(=O)C[C@](O)(CCC(C)C)C(=O)O[C@@H]1C(OC)=C[C@]23CCCN2CCc2cc4c(cc2[C@H]13)OCO4,-27.3% (active)
3,COc1ccc(OC)c(/C=C/C(=O)c2nc3ccccc3n2Cc2ccc(F)cc2)c1,-74% (active)
4,COc1cc2cc(C(=O)N3C[C@@H](CCl)c4c3cc(OC(=O)N3CCN(C)[C@@H]5CSSC[C@@H]53)c3ccccc43)[nH]c2c(OC)c1OC,7.22% (active)
5,CC(C)C[C@H](NC(=O)CNC(=O)C[C@H]1O[C@@H]2OC3(C)CC[C@H]4[C@H](C)CC[C@@H]([C@H]1C)[C@@]24OO3)B(O)O,13.7% (inactive)
6,CC[C@]12C=CCN3CC[C@@]4(c5ccc(OC)cc5N(C)[C@H]4[C@@](O)(C(=O)OC)[C@@H]1OC(=O)CCCC[P+](c1ccc(C)cc1)(c1ccc(C)cc1)c1ccc(C)cc1)[C@@H]32,-93.6% (active)
7,O=C(/C=C/c1ccc(F)cc1)c1nc2ccccc2n1Cc1ccc(F)cc1,-56.3% (active)
8,COC(=O)CCn1c(-c2ccc(-n3cc(-c4ccc(O[C@H]5O[C@@H]6OC7(C)CC[C@H]8[C@H](C)CC[C@@H]([C@H]5C)[C@@]68OO7)cc4)nn3)cc2)nc2ccccc21,32.5% (inactive)
9,COc1cc(OC)c(S(=O)(=O)N(CCCl)CCCl)cc1C(=O)/C=C/c1cc(OC)c(OC)c(OC)c1,-79.6% (active)
10,COC(=O)c1ccc(-n2cc(CCCN(CCNc3ccnc4cc(Cl)ccc34)C(=O)CCC(=O)O[C@@H]3O[C@@H]4OC5(C)CC[C@H]6[C@H](C)CC[C@@H]([C@H]3C)[C@@]46OO5)nn2)cc1,53.3% (inactive)
11,C=CCN=C([Se])NC(=O)c1ccc2c(c1)OCO2,36.2% (inactive)
12,COc1ccc(/C=C/C(=O)c2nc3ccccc3n2Cc2ccc(Br)cc2)cc1,50.2% (inactive)
13,O=C(/C=C/c1cccc(Br)c1)c1nc2ccccc2n1Cc1ccc(Br)cc1,-83.3% (active)
14,COCCOCCOCCOc1ccc(-n2cc(-c3ccc(O[C@H]4O[C@@H]5OC6(C)CC[C@H]7[C@H](C)CC[C@@H]([C@H]4C)[C@@]57OO6)cc3)nn2)cc1,73% (inactive)
15,O=C(/C=C/c1ccccc1Cl)c1nc2ccccc2n1Cc1ccc(F)cc1,-87.5% (active)
16,CC[C@]12C=CCN3CC[C@@]4(c5ccc(OC)cc5N(C)[C@H]4[C@@](O)(C(=O)OC)[C@@H]1OC(=O)CCCC[P+](C1CCCCC1)(C1CCCCC1)C1CCCCC1)[C@@H]32,-87.9% (active)
17,CC(=C\C(=O)Oc1ccc2c3c1OC1C(O)CCC4(O)C(C2)N(CC2CCC2)CCC314)/C=C1\CCCc2ccccc21 (stereo not given),47.4% (inactive)
18,O=C([Se]C1C=CCCC1)c1ccc(C(=O)[Se]C2C=CCCC2)s1 (stereo not given),-88% (active)
19,CC1=C2C(=C[C@@](C)(COP(=O)(Oc3ccccc3)Oc3ccccc3)[C@@H]2O)C(=O)[C@@](C)(O)C12CC2,-43.4% (active)
20,CC12OOC(C)(OO1)C2CCC(=O)NCCCNc1ccnc2cc(Cl)ccc12 (stereo not given),101% (inactive)

row,Compound,growth
1,O=C(NCCCCC(c1ccc(F)cc1)c1ccc(F)cc1)Nc1ccc([N+](=O)[O-])c(C(F)(F)F)c1,2.48% (active)
2,O=C(/C=C/c1ccc(Cl)cc1)c1nc2ccccc2n1Cc1ccc(F)cc1,-62.8% (active)
3,CC12OOC(C)(OO1)C2CCC(=O)OCCNc1ccnc2cc(Cl)ccc12 (stereo not given),105% (inactive)
4,O=C(/C=C/c1ccco1)c1nc2ccccc2n1Cc1ccc(F)cc1,40.9% (inactive)
5,O=C(NC([Se])=NC1CCCCC1)c1ccccc1,49.2% (inactive)
6,C#CC[Se]C(=O)c1ccc(C(=O)[Se]CC#C)s1,44.7% (inactive)
7,COP(=O)(CC(F)(F)C(F)(F)F)OC,81.7% (inactive)
8,CC[C@]12C=CCN3CC[C@@]4(c5ccc(OC)cc5N(C)[C@H]4[C@@](O)(C(=O)OC)[C@@H]1OC(=O)CCC[P+](c1ccc(F)cc1)(c1ccc(F)cc1)c1ccc(F)cc1)[C@@H]32,18.5% (inactive)
9,CC1=C(C=O)C2=C(C)C3(CC3)[C@@](C)(O)C(=O)C2=C1,-43.9% (active)
10,C=CC[Se]C(=O)c1ccc(C(=O)[Se]CC=C)s1,-86.2% (active)
11,O=C(NC([Se])=NC1CCCCC1)c1ccc2c(c1)OCO2,27.6% (inactive)
12,O=C(/C=C/c1ccc(Cl)cc1)c1nc2ccccc2n1Cc1ccc(Br)cc1,34.4% (inactive)
13,C[C@H]1[C@H](OC(=O)CCC(=O)Nc2cnccn2)O[C@@H]2OC3(C)CC[C@H]4[C@H](C)CC[C@@H]1[C@@]24OO3,42.6% (inactive)
14,O=C(/C=C/c1ccc(Br)cc1)c1nc2ccccc2n1Cc1ccc(Br)cc1,-86.3% (active)
15,C#CCCCN(CCNc1ccnc2cc(Cl)ccc12)C(=O)CCC(=O)O[C@@H]1O[C@@H]2OC3(C)CC[C@H]4[C@H](C)CC[C@@H]([C@H]1C)[C@@]24OO3,45.7% (inactive)
16,COc1cc2cc(C(=O)N3C[C@@H](CCl)c4c3cc(OC(=O)N3CCN(C(=O)CCC(=O)N5CCN(C)CC5)[C@@H]5CSSC[C@@H]53)c3ccccc43)[nH]c2c(OC)c1OC,-71.2% (active)
17,COc1cc(OC)c(/C=C/C(=O)c2nc3ccccc3n2Cc2ccc(F)cc2)c(OC)c1,101% (inactive)
18,COc1cc(OC)c(S(=O)(=O)N(CCCl)CCCl)cc1C(=O)/C=C/c1ccc(C)cc1,-2.54% (active)
19,O=C(/C=C/c1ccc(F)cc1)c1nc2ccccc2n1Cc1ccc(Br)cc1,-91.8% (active)
20,CC1=C(CCC=NNC(N)=O)C2=C(C)C3(CC3)[C@@](C)(O)C(=O)C2=C1,-77.4% (active)
